Assay outcomes deposited in PubChem by several laboratories.
Shn3 inh set2: reduces Shn3 3'UTR luciferase signal in osteoblasts; Clone20 osteoblast Shn3 3'UTR firefly luciferase, 24 h; inhibition, % at 12.5 µM; 360,000 compounds, 0.52% hits;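 active = mean inhibition of at least 75% with every replicate also reaching 75%; inconclusive = mean inhibition at least 75% but some replicate below; inactive = mean inhibition below 75%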
Peg3 prom inh: inhibitors of Peg3 promoter. HeLa PEG-Prom luciferase reporter, luminescence, overnight. inhibition, % at 20 µM. 360,000 compounds, 1.7% hits. AID 588405;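 active = inhibition of at least 50% at 20 µM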
CF NFkB inh: cystic fibrosis NF-kB activation inhibition; KKLEB NF-kB-GFP reporter, PAF-induced, GFP fluorescence overnight; 360,000 compounds, 0.86% hits; inhibition, % at 5 µM; AID 588850;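 active = at least 50% inhibition at 5 µM, scaled per plate between neutral and stimulator controls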;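 note: PAF is a Pseudomonas aeruginosa culture filtrate used as stimulus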
KKLEB cytotox: CF airway cell cytotoxicity counter-screen; KKLEB CF airway cells viability, ATPlite luminescence, overnight; active compounds read low; cells stimulated with P. aeruginosa culture filtrate; activity change (cytotoxicity), % at 5 µM; 360,000 compounds, 0.36% hits; AID 602141;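 active = corrected activity change at or below -50% at 5 µM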
MITF TRPM1 inh: MITF TRPM1 promoter inhibition in SK-MEL-5 cells. AID 488899. SK-MEL-5 TRPM1 promoter luciferase, 24 h. 330,000 compounds, 0.83% hits. inhibition, % at 12.5 µM;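 active = mean inhibition across replicates of 60% or more, whatever share of single replicates reaches that level; inconclusive = some that reach 60%, reason not given; inactive = mean inhibition across replicates below 60%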
HIF-2a block: blocks HIF-2a reporter activity; inhibition, % at 18.8 µM; 360,000 compounds, 0.72% hits; AID 624352; 786-0 RCC cells HIF-2a reporter, luciferase luminescence, overnight;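 active = inhibition of the luminescence signal of 40% or more relative to plate controls, in a single-dose primary screen at 18.75 µM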
Numbers stand for hits; - = inactive; ? = inconclusive; . = no result given. A selection: hits, their analogues and other compounds. The true share with any hit is near 2.8%.

SMILES | Shn3 inh set2 | Peg3 prom inh | CF NFkB inh | KKLEB cytotox | MITF TRPM1 inh | HIF-2a block
CCC(C)Sc1ccc(-c2nc3ccc(C)cn3c2NCc2ccccc2)cc1OC (stereo not drawn) | - | 87.8 | - | - | - | -
Cc1ccccc1NC(=O)Nc1nc(CN)cs1 | - | - | - | - | . | -
CCOC(=O)C1CCN(C(=O)c2cc(C(C)(C)C)nn2Cc2ccccc2)CC1 | - | - | - | - | - | -
O=CNc1cc(-c2ccc(C(=O)NC3CC3)cc2)cn2c(-c3ccc(F)c(Cl)c3)cnc12 | - | - | - | - | . | -
Clc1ccc(-c2csc3ncnc(Cl)c23)cc1 | - | - | - | - | - | -
O=[N+]([O-])c1ccc(Cc2ccccn2)c([N+](=O)[O-])c1 | - | - | - | - | - | -
CC[n+]1c(C)sc2cc(C)ccc21 | - | - | - | - | - | -
O=C(COC(=O)c1cccc(NS(=O)(=O)/C=C/c2ccccc2)c1)Nc1ccccc1OC(F)F | - | - | - | - | - | -
CC1CN(c2ccc([N+](=O)[O-])c(NCCOc3ccccc3)c2)CC(C)N1 (stereo not drawn) | - | - | - | - | - | -
CCOc1ccc(Nc2ccnc3cc(Cl)ccc23)cc1 | - | - | - | - | - | -
CC1CCCC(NC(=O)CCC(=O)NCc2ccccc2)C1C (stereo not drawn) | - | - | - | - | - | -
CCn1c(SCC(=O)NC2CC2)nnc1-c1ccc(C)cc1 | - | - | - | - | - | -
Cn1c(=O)c2cc(S(=O)(=O)NC(C(=O)N3CCCCCC3)c3ccccc3)ccc2n(C)c1=O (stereo not drawn) | - | - | - | - | - | -
COc1ccc2c(CC(=O)Nc3nc(C)cs3)coc2c1 | - | - | - | - | - | -
O=C(C(Br)=Cc1ccccc1)c1ccccc1 | 96.6 | 107.9 | 94.2 | - | 94.1 | 85.5
COCC(=O)O[C@]1(CCN(C)CCCc2nc3ccccc3[nH]2)CCc2cc(F)ccc2[C@@H]1C(C)C | - | 90 | - | - | - | -
COC(=O)c1ccccc1NC(=O)c1ccc(-c2ccccc2F)o1 | - | - | 59 | -67 | - | -
O=C(Nc1cccc2ccccc12)c1ccc([N+](=O)[O-])o1 | - | - | 83 | - | - | -
CN(C)CCNCCCNc1c2ccccc2nc2cccc([N+](=O)[O-])c12 | - | 98 | - | - | 103 | -
COCc1cc(CN2CCCC2)c(O)c2ncccc12 | - | - | - | - | - | -
Cn1nc(Cc2cccc3ccccc23)c(C#N)c1N | - | - | - | - | - | -
O=C(CSc1nnc(-c2ccc(Cl)cc2Cl)n1C1CCCCC1)N1CCCC1 | 92 | - | - | - | - | -
COc1ccc(-c2n(Cc3ccccc3)c3ccccc3[n+]2Cc2ccccc2)cc1 | - | - | - | - | 80 | -
Cc1nc(-c2cccc(NC(=O)c3ccc(Cl)c(S(=O)(=O)N4CCCC4)c3)c2)cs1 | - | 55 | - | - | . | -
C[C@@H]1CCCCO[C@@H](CN(C)S(C)(=O)=O)[C@@H](C)CN([C@H](C)CO)C(=O)c2cc(N(C)C)ccc2O1 | - | - | - | - | . | -
SMILES | Shn3 inh set2 | Peg3 prom inh | CF NFkB inh | KKLEB cytotox | MITF TRPM1 inh | HIF-2a block
C=CCNc1nc(NCc2ccc(N(C)C)cc2)c2sc(-c3ccccc3)cc2n1 | - | 70 | - | - | . | -
Cc1ccc(-c2cc(C(=O)OCC(=O)N(C)c3c(N)n(Cc4ccccc4)c(=O)[nH]c3=O)c3ccccc3n2)o1 | - | - | - | - | - | -
Cc1ccc(S(=O)(=O)N/N=C\c2ccc([N+](=O)[O-])o2)cc1C | - | - | - | - | - | -
CN(Cc1ccccc1)C1=CC(=[N+]2CCCCC2)CC(C)(C)C1 | - | - | - | - | 77 | -
COc1ccccc1NC(=S)NCCc1c[nH]c2ccccc12 | - | - | - | - | - | -
COc1ccccc1NS(=O)(=O)c1cccc(C(=O)N2CCN(Cc3ccc4c(c3)OCO4)CC2)c1 | - | - | - | - | - | -
O=C(OCC(=O)c1ccc(Cl)s1)c1ccc(CO)cc1 | - | - | - | - | - | -
COc1cccc(N2CCN(c3ncnc4c3[nH]c3ccc(F)cc34)CC2C)c1 (stereo not drawn) | 96 | 114 | 88 | - | 80 | -
COCc1nc2oc3ccccc3c(=O)c2cc1C(=O)OC | - | - | - | - | - | -
Cn1c(=O)c([N+](=O)[O-])c(NC2CCS(=O)(=O)C2)c2ccccc21 (stereo not drawn) | - | - | - | - | - | -
CCOC(=O)N1CCN(C(=O)c2[nH]c(C(F)(F)F)nc2-c2ccccc2)CC1 | - | - | - | - | . | -
N#Cc1c(Cl)nsc1NN | - | - | - | - | - | -
COc1ccccc1/C=C1\SC(=S)N(CCC(=O)NNC(=O)c2ccccc2OC)C1=O | - | - | - | - | - | 44
CCCC(=O)NC(c1ccc2c(c1)OCO2)c1cc(Cl)c2cccnc2c1O (stereo not drawn) | 87 | 55 | - | - | - | -
C/C(=N\NC(=O)c1ccccc1OCc1ccc(F)cc1)c1ccccn1 | 93.2 | 50.4 | - | - | 69.9 | -
COc1cc(NC(=O)CCc2nnc3ccc(N4CCOCC4)nn23)cc(OC)c1OC | - | - | - | - | - | -
c1ccc2c(c1)CCN(c1ncnc3c1[nH]c1ccccc13)C2 | 89.0 | - | - | - | - | -
Cc1cc(C)nc(N(C#N)CN2C(=O)c3ccccc3C2=O)n1 | - | - | - | - | - | -
COc1ccc(N2CCc3c(C)nc4c(OC)cc(OC)cc4c32)cc1 | - | 73.6 | - | - | - | -
O=[N+]([O-])c1ccc(/C=N/N=C/c2ccc([N+](=O)[O-])o2)o1 | 98 | 105 | 83 | - | 87 | -
CN(C)S(=O)(=O)c1ccc(C(=O)NNC(=O)C2COc3ccccc3O2)cc1 (stereo not drawn) | - | - | - | - | - | -
CN=C1c2cc3cc(OC)ccc3n2CCN1Cc1ccccc1 | 90 | - | - | - | - | -
CN(C)CCCNC(=O)c1ccc(Cl)c(S(=O)(=O)N2CCCCCC2)c1 | - | 91 | - | - | - | -
CC(C)C[C@H]1CN([C@@H](CC(C)C)CN2CCCC2CN2C(=S)NC[C@@H]2Cc2ccc(O)cc2)C(=S)N1CC1CCCCCC1 (stereo partly drawn) | - | 91 | - | - | - | -
Nc1ccc(NC(=O)NC2CCCCC2)cc1[N+](=O)[O-] | - | - | - | - | - | -
CC(C)COCc1ccc(O)c2ncccc12 | - | 55 | - | - | 63 | -
